Test results published in the supplement of paper PMC10849652.
Targets with a hit are over-represented here; the source holds about 7,900 in all. About 0.6% of all pairs of compound and target were hits.

Compound: CC(C)(O)CC(=O)NCCn1ccc2ncnc(Nc3ccc(Oc4cccc(C(F)(F)F)c4)c(Cl)c3)c21
Experiment: log2 fold change, soluble protein after heating vs DMSO (PISA); higher = thermal stabilisation; K562 cells, 10 uM, 30 min; active = over 0.2 and 3.5 SD of the protein, either way, in both replicates (recomputed)
How it was run: (§1)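 K562 cells at 2×10^6 cells/mL were treated with 10 μM compound for 30 min. Aliquots were heated for 3 min across 48°C-58°C, pooled, and extracted in PBS with 0.5% NP-40 at 4°C; soluble protein was the supernatant after 21,000xg for 90 min. Soluble protein was quantified by TMTpro 16plex LC-MS/MS with channel sums equalised, and reported as log2 fold change in thermal stability against DMSO controls, with values from duplicates.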

Chain of UniProt P28908 (P28908 whole entry, looked up): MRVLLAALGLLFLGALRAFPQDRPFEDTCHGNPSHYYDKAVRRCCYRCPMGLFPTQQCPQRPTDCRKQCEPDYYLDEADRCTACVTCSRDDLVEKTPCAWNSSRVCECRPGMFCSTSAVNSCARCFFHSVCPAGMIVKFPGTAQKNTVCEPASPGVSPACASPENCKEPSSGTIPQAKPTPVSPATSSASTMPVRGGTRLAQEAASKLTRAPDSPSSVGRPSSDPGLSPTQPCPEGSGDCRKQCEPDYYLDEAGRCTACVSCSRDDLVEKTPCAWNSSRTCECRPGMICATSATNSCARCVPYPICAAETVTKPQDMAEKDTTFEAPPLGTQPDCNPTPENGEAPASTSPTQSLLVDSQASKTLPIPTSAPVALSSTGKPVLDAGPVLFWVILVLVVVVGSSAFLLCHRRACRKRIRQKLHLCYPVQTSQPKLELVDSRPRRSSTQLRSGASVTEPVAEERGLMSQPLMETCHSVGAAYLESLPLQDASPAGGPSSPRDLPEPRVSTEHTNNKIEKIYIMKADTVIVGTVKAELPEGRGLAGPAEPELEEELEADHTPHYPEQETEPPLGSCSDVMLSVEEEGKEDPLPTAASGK
Chain of UniProt Q7Z7N9 (Q7Z7N9 whole entry, looked up): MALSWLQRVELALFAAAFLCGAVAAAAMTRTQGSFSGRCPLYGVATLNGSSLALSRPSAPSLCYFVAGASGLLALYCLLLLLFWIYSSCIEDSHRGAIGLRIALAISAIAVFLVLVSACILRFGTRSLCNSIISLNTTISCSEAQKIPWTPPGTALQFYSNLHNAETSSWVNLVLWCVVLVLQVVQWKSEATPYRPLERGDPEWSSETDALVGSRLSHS
Chain of UniProt Q9Y5L0 (Q9Y5L0 whole entry, looked up): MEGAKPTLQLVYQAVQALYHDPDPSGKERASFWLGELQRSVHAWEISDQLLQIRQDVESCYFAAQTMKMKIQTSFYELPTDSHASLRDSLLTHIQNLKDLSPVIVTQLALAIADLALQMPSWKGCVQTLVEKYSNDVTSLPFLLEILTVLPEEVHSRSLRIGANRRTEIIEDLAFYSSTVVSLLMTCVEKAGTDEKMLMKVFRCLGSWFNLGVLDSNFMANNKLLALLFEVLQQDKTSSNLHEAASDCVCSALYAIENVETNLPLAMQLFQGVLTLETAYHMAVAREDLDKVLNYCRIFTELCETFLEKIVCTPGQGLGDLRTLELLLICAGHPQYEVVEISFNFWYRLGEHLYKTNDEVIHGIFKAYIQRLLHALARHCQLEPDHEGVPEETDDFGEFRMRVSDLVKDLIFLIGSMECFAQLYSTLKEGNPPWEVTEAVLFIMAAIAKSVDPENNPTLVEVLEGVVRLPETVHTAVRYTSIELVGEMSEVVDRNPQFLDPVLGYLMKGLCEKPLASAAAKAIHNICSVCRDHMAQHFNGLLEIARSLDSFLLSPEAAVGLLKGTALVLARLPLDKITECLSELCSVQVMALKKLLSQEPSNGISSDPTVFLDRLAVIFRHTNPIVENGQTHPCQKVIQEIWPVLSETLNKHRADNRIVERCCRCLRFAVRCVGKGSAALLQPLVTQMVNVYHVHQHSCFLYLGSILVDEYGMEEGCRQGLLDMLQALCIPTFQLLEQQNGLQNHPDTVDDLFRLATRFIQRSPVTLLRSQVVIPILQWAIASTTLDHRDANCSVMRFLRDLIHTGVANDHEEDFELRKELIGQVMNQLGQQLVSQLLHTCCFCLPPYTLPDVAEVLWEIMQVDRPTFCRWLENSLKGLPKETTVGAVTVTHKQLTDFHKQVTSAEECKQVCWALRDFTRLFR
Chain of UniProt Q9H6R7 (Q9H6R7 whole entry, looked up): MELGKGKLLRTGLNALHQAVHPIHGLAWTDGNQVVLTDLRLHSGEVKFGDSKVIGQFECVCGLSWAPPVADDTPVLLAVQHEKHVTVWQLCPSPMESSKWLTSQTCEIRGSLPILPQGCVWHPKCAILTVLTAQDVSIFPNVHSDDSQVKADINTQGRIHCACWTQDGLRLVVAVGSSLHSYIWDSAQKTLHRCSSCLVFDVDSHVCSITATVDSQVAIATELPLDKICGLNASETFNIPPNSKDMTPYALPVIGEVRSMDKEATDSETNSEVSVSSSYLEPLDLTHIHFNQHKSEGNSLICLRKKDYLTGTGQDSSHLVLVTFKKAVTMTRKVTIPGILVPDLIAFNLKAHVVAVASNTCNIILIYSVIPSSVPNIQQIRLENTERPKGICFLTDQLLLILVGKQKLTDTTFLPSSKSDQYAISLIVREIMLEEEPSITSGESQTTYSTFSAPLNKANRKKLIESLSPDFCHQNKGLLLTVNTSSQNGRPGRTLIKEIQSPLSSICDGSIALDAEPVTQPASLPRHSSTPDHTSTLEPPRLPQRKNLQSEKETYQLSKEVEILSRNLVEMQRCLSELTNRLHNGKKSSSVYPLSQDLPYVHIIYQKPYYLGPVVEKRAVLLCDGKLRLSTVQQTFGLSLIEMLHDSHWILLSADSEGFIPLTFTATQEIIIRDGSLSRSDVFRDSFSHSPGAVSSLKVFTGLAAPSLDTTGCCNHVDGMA
Chain of UniProt Q9Y5K5 (Q9Y5K5 whole entry, looked up): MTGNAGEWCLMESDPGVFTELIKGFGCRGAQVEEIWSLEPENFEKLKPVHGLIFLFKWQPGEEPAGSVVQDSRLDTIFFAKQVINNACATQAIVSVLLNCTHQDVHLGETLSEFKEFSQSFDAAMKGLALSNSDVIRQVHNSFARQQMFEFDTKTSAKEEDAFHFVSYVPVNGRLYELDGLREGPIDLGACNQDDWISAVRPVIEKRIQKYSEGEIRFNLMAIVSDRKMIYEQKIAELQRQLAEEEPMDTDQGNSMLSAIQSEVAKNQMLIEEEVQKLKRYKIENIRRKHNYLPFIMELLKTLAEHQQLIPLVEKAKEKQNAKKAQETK
Chain of UniProt Q16881 (Q16881 whole entry, looked up): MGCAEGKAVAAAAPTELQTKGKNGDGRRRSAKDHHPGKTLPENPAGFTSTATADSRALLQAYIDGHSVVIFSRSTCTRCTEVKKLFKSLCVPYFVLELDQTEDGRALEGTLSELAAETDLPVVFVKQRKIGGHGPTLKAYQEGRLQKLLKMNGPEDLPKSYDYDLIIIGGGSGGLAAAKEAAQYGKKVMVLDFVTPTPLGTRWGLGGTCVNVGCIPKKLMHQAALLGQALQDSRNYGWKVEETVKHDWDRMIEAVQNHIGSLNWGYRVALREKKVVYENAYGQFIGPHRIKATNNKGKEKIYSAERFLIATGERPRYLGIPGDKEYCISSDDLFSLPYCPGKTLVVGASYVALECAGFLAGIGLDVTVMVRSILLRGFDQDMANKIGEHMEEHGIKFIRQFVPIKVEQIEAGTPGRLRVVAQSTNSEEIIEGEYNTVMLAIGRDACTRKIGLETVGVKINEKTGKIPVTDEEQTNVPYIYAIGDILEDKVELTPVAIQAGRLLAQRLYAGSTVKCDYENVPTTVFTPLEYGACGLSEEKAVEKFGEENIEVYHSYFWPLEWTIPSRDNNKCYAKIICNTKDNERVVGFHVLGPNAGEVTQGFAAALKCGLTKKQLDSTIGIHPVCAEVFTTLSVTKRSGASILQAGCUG
Chain of UniProt Q96AX1 (Q96AX1 whole entry, looked up): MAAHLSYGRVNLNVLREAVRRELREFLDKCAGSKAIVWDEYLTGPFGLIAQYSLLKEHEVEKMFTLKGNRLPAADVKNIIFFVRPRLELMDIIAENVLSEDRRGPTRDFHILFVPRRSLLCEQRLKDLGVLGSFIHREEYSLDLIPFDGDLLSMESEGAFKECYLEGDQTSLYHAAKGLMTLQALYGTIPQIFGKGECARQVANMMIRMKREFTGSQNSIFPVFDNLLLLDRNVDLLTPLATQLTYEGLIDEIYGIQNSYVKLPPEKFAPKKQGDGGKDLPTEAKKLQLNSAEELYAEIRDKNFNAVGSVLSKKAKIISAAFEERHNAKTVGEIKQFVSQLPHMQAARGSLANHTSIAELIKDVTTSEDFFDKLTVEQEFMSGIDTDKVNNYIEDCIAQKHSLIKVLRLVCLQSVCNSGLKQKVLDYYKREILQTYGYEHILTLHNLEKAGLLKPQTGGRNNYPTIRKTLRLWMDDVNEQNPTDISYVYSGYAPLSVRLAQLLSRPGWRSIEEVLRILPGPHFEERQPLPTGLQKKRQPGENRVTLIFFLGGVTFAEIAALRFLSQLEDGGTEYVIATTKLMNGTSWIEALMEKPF
Chain of UniProt Q9UBK9 (Q9UBK9 whole entry, looked up): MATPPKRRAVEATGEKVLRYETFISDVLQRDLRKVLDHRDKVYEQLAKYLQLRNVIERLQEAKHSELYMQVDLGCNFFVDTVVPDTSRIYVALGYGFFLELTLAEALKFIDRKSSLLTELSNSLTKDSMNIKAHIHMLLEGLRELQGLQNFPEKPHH
Chain of UniProt Q92890 (Q92890 whole entry, looked up): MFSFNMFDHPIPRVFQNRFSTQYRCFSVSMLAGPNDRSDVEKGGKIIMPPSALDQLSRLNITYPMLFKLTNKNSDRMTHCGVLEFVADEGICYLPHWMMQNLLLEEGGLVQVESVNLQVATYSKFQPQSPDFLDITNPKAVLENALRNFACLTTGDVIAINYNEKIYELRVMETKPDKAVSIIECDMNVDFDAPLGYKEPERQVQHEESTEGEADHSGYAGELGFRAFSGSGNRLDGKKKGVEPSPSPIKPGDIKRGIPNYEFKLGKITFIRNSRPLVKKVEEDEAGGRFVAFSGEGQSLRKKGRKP
Chain of UniProt Q9Y5Z9 (Q9Y5Z9 whole entry, looked up): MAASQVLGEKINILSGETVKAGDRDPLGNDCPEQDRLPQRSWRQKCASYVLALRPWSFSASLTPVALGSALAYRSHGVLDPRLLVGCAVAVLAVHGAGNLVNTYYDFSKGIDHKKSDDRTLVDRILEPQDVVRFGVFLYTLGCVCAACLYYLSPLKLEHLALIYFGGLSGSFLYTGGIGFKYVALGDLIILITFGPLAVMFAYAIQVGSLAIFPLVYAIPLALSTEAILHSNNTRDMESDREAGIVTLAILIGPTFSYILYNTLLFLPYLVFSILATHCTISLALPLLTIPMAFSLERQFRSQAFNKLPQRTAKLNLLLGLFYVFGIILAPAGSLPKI

Target	log2 fold change
TNFRSF8 (UniProt P28908)	0.016 (inactive)
TXNRD1 (UniProt Q16881)	-0.049 (inactive)
WDCP (UniProt Q9H6R7)	-0.053 (inactive)
TSC2 (UniProt P49815)	-0.001 (inactive)
TNPO3 (UniProt Q9Y5L0)	-0.156 (inactive)
UBE3B (UniProt Q7Z3V4)	-0.154 (inactive)
TMEM179B (UniProt Q7Z7N9)	-0.24 (inactive)

Compound: CC(C)C1=C2N=C(C=C(N2N=C1)NCC3=CC=CC=C3)NCCCCCCN
Experiment: as above
How it was run: as §1

Target	log2 fold change
UXT isoform 2 (UniProt Q9UBK9)	0.316 (inactive)
TMEM128 (UniProt Q5BJH2)	0.028 (inactive)
VWA3B isoform 6 (UniProt Q502W6)	-0.407 (inactive)
TMEM164 (UniProt Q5U3C3)	-0.309 (inactive)
TXN2 (UniProt Q99757)	0.086 (inactive)
WDR37 isoform 2 (UniProt Q9Y2I8)	-0.011 (inactive)
UBA52 (UniProt P62987)	0.044 (inactive)
U2AF1L5 (UniProt P0DN76)	-0.19 (inactive)
TRIM44 (UniProt Q96DX7)	-0.06 (inactive)
USP15 (UniProt Q9Y4E8)	-0.154 (inactive)
UTP3 (UniProt Q9NQZ2)	-0.062 (inactive)
TTC33 (UniProt Q6PID6)	-0.075 (inactive)
UFD1 isoform 1 (UniProt Q92890)	0.04 (inactive)
TXNL4B (UniProt Q9NX01)	-0.02 (inactive)
TMEM189-UBE2V1 (UniProt I3L0A0)	0.031 (inactive)
WARS1 (UniProt G3V277)	-0.009 (inactive)
UNC119B (UniProt A6NIH7)	0.272 (inactive)

Target	log2 fold change
TSEN2 (UniProt Q8NCE0)	0.033 (inactive)
UCHL5 isoform 3 (UniProt Q9Y5K5)	-0.143 (inactive)
TMEM106B (UniProt Q9NUM4)	-0.092 (inactive)
UBIAD1 (UniProt Q9Y5Z9)	-0.069 (inactive)
UBE4A isoform 2 (UniProt Q14139)	-0.376 (active)
UCHL5 (UniProt Q9Y5K5)	-0.161 (inactive)
VPS33B (UniProt Q9H267)	-0.178 (inactive)
VPS33A (UniProt Q96AX1)	-0.299 (active)
VPS18 (UniProt Q9P253)	-0.319 (inactive)
VKORC1 (UniProt Q9BQB6)	-0.306 (inactive)
TNFRSF8 (UniProt P28908)	0.219 (active)
TXNRD1 (UniProt Q16881)	-0.013 (inactive)
WDCP (UniProt Q9H6R7)	0.032 (inactive)
TSC2 (UniProt P49815)	0.103 (inactive)
TNPO3 (UniProt Q9Y5L0)	-0.154 (inactive)
TMEM179B (UniProt Q7Z7N9)	-0.011 (inactive)
